Values without a mark were called inactive.

Experimental findings from the supplement of paper PMC11732987, “Enantioselective OTUD7B fragment discovery through chemoproteomics screening and high-throughput optimisation” (Communications Chemistry, 2025) are described below.

Holding throughout (experiment): log2 ratio of Biotin-Ahx-Ub-VS probe labelling (fragment/DMSO); higher = less target engagement (more negative = stronger competition), active = hit call of the paper (q ≤ 0.05, log2 ratio ≤ -1)
What all share (conditions): compound concentration: 200 uM; treatment time: 3 h

One experiment addresses T1, OTUD6B (UniProt Q8N6M0).
T1 sequence (whole entry): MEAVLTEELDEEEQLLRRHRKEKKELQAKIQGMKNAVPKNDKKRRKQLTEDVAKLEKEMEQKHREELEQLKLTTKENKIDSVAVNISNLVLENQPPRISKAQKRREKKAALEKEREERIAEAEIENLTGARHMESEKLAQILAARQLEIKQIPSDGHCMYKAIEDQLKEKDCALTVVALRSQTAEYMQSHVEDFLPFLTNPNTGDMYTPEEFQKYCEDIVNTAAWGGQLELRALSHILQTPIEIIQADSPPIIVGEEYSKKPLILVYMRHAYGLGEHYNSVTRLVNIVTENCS
Summed up: (§1)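 Labelled DUBs were enriched with NeutrAvidin, digested with LysC and trypsin, and run by diaPASEF LC-MS/MS. The labelling used Biotin-Ahx-Ub-VS at 0.5 µM final for 1 h on HEK293T lysate (495 µg per sample) previously treated in triplicate with fragment at 200 µM or vehicle for 3 h. Values are average log2 fragment/vehicle ratios by unpaired t-test on global-median-normalised Spectronaut quantities of proteins with ≥2 unique peptides.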

The target of the next experiment is T2, OTUD7B (UniProt Q6GQQ9).
T2 sequence (whole entry): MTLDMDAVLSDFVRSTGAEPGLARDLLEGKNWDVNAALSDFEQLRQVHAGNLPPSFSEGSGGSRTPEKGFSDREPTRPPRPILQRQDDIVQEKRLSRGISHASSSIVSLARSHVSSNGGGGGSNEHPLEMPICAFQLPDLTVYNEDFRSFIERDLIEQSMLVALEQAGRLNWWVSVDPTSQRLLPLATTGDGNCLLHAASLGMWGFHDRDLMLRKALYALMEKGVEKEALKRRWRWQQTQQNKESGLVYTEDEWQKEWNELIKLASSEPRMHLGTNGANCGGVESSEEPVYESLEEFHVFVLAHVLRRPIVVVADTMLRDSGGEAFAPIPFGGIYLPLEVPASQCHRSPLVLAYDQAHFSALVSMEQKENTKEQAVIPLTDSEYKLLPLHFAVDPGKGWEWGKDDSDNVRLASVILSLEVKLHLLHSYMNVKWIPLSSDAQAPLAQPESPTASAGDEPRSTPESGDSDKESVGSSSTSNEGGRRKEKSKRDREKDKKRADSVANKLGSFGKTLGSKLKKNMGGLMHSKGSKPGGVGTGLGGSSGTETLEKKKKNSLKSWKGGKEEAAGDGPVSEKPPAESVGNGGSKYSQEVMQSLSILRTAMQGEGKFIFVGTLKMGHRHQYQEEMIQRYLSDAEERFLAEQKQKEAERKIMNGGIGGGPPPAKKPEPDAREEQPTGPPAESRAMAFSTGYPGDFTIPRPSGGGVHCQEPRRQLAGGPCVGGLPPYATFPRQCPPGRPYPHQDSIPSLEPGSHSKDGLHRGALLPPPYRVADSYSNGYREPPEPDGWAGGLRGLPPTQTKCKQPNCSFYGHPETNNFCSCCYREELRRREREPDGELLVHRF
The procedure, abridged: as §1

The next experiment concerns the target PRPF8 (UniProt Q6P2Q9). Summed up: as §1
For the next experiment, the target named is T3, PSMD7 (UniProt P51665).
T3 sequence (whole entry): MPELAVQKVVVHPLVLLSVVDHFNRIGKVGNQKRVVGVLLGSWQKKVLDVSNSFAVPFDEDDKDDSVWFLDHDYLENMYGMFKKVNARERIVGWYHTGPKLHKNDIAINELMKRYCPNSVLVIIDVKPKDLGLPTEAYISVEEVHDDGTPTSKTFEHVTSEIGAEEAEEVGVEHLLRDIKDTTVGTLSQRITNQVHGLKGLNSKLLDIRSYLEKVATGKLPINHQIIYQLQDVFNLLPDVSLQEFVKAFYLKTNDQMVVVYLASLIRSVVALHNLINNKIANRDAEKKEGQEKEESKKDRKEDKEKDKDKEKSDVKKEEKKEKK
Summed up:
as §1

The target in another experiment is UCHL1 (UniProt P09936). Summed up:
as §1

Another experiment concerns the target T4, UCHL3 (UniProt P15374).
T4 sequence (whole entry): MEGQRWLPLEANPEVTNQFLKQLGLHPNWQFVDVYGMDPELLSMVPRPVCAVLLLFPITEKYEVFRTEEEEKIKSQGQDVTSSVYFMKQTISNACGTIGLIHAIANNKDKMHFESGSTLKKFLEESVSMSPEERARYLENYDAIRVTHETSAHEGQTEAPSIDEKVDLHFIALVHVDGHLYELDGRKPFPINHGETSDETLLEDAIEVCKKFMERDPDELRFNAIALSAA
The procedure, abridged:
as §1

The target of the next experiment is T5, UCHL5 (UniProt Q9Y5K5).
T5 sequence (whole entry): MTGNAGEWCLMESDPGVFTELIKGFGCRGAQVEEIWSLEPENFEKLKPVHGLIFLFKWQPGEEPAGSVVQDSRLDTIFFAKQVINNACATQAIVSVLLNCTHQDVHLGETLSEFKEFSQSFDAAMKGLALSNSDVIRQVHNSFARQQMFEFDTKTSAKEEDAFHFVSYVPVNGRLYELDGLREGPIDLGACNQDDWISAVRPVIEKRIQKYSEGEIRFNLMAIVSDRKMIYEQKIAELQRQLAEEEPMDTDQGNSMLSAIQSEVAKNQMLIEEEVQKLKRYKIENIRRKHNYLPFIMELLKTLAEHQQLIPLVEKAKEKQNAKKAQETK
The procedure, abridged: as §1

For the next experiment, the target named is USP10 (UniProt Q14694). Summed up: as §1
The target in the next experiment is T6, USP15 (UniProt Q9Y4E8).
T6 sequence (whole entry): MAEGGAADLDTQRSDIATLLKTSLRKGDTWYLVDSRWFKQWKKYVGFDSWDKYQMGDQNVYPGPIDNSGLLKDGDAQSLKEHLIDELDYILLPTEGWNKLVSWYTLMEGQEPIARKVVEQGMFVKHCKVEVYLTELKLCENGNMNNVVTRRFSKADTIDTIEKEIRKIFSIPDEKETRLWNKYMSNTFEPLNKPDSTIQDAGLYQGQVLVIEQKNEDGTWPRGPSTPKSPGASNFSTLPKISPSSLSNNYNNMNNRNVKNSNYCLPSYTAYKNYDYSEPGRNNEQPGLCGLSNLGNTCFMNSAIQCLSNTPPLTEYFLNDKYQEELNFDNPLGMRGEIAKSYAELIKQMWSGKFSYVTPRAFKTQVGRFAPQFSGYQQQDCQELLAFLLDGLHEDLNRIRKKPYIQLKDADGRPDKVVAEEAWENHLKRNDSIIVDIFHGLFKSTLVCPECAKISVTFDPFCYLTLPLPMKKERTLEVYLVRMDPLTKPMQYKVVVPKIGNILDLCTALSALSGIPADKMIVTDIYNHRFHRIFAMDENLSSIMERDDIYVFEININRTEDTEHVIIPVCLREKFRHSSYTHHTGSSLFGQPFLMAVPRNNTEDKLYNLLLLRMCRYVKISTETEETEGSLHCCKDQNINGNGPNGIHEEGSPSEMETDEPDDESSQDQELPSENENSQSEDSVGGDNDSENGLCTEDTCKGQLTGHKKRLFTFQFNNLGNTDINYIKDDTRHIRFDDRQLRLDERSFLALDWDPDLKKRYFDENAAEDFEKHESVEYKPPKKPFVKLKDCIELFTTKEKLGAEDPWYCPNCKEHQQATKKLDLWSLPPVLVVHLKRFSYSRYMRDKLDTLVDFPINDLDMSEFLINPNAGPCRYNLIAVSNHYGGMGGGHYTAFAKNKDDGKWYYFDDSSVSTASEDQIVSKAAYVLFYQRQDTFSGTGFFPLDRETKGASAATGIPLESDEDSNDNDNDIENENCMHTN
The procedure, abridged: as §1

Another experiment deals with USP16 (UniProt Q9Y5T5). The procedure, abridged: as §1
Chain of USP16 (Q9Y5T5 whole entry, looked up): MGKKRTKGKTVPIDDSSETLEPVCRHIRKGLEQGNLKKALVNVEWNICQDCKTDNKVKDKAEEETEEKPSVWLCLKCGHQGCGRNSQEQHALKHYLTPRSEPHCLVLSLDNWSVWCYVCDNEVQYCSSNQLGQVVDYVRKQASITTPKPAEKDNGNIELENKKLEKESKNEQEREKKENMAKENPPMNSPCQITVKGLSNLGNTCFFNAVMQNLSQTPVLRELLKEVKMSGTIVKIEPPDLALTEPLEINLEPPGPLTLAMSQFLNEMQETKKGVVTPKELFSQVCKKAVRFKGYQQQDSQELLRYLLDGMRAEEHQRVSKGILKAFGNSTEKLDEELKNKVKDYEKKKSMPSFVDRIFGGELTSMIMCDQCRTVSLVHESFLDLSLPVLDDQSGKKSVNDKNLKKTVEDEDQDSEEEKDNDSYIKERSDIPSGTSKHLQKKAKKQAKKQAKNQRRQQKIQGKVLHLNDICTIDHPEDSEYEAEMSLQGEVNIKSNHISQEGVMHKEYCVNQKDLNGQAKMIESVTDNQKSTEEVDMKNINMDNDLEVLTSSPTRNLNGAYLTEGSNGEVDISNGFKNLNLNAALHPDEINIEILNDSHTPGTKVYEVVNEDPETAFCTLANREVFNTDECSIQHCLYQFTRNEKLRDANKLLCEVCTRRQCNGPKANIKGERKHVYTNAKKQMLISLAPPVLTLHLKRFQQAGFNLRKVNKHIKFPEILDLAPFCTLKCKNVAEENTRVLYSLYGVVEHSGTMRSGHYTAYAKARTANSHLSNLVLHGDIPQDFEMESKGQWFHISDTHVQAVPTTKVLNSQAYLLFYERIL

Chain of UCHL1 (P09936 whole entry, looked up): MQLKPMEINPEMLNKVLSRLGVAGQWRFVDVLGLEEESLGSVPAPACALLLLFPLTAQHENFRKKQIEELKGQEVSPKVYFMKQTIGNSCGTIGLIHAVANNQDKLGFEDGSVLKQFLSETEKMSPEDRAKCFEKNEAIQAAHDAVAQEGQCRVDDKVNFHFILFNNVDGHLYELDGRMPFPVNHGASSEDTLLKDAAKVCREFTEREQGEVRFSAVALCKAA
Chain of USP10 (Q14694 whole entry): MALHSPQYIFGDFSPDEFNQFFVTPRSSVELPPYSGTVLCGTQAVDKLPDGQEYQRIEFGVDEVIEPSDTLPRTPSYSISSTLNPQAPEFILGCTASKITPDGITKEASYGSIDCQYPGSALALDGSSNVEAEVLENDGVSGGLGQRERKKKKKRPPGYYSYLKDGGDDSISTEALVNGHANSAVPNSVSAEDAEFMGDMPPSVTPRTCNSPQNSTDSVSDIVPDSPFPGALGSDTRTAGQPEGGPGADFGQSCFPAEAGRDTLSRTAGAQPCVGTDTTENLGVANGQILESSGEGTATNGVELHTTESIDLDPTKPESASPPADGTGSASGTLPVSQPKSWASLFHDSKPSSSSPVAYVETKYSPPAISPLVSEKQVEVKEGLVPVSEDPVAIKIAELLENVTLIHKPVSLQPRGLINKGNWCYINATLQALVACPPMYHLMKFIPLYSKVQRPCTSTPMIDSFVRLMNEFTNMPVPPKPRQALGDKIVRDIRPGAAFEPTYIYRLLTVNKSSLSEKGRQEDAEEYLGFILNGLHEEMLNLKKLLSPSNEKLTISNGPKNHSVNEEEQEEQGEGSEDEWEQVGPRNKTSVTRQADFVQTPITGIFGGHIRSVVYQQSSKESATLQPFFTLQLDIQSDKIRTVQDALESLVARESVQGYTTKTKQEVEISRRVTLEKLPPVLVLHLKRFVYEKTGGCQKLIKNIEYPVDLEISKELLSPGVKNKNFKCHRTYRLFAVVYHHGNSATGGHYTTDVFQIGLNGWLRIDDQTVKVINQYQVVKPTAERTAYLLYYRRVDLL

With `O=C(CCl)N1CCC(c2ccn[nH]2)C1` (stereo not given), the “log2 ratio of Biotin-Ahx-Ub-VS probe labelling” value (shortened to “log2 ratio”) in the experiment with OTUD6B is -0.234; with OTUD7B it was -0.648; with PRPF8, -0.154; with PSMD7, -0.294; with UCHL1 it was -0.579; with UCHL3, -0.0683. Also, the “log2 ratio” value with UCHL5 is -0.213; in the experiment with USP10, -0.079; with USP15, -0.555; with USP16, -0.161.

On to `O=C(O)C1Cc2ccccc2CN1C(=O)CCl` (stereo not given), for which the “log2 ratio” value with OTUD6B was -0.439; in the experiment with OTUD7B, -0.732; with PRPF8, -0.175; with PSMD7, -0.239; with UCHL1, -1.8 (active); with UCHL3, -0.19. For the same compound, the “log2 ratio” value with UCHL5 was -0.324; with USP10 it was -0.112; with USP15 it was -0.35; in the experiment with USP16 it was 0.23.

As to `Cc1ccc(CN(CCO)C(=O)CCl)cc1`, the “log2 ratio” value with OTUD6B was -0.389; with OTUD7B, -1.14 (active); with PRPF8, 0.0652; with PSMD7, -0.47; in the experiment with UCHL1 it was -1.56 (active); with UCHL3, 0.0861. Besides, the “log2 ratio” value was -0.52 with UCHL5, -0.0725 with USP10, -0.384 with USP15 and 0.361 with USP16.

As to `CCCn1nccc1NC(=O)CCl`, the “log2 ratio” value is 0.0729 with OTUD6B; -1.42 (active) in the experiment with OTUD7B; 0.193 in the experiment with PRPF8; -0.254 with PSMD7; -0.343 with UCHL1; 0.0705 in the experiment with UCHL3. Besides, the “log2 ratio” value is -0.074 in the experiment with UCHL5, -0.0888 in the experiment with USP10, -0.238 in the experiment with USP15 and -0.307 in the experiment with USP16.

Turning to `Cc1cc(Cl)ccc1NC(=O)CCl`, the “log2 ratio” value with OTUD6B was -0.0452; in the experiment with OTUD7B, -0.649; with PRPF8 it was 0.192; in the experiment with PSMD7, 0.0336; with UCHL1, -1.46 (active); with UCHL3, 0.0619. For the same compound, the “log2 ratio” value with UCHL5 is -0.109; with USP10, -0.132; in the experiment with USP15, -0.218; with USP16, -0.157.

As to `Cl.Cn1nccc1C(NC(=O)CCl)c1ccccc1` (stereo not given), the “log2 ratio” value was -0.147 with OTUD6B; -0.872 in the experiment with OTUD7B; 0.0203 with PRPF8; -0.597 in the experiment with PSMD7; -1.03 (active) in the experiment with UCHL1; 0.209 with UCHL3. Besides, the “log2 ratio” value with UCHL5 was -0.353; in the experiment with USP10, -0.0201; with USP15, -0.218; with USP16 it was -0.0928.

On to `O=C(CCl)N1CC=C(c2c[nH]c3ccccc23)CC1`, for which the “log2 ratio” value is -0.33 in the experiment with OTUD6B; -0.605 in the experiment with OTUD7B; 0.0222 with PRPF8; 0.00731 with PSMD7; -1.12 (active) with UCHL1; 0.00279 with UCHL3. For the same compound, the “log2 ratio” value with UCHL5 is -0.387; in the experiment with USP10, -0.299; with USP15, -1.46 (active); with USP16, 0.156.
